The record followed here is publication PMC8384837, “Expanding the binding specificity for RNA recognition by a PUF domain”.

Common to all, as to assay: yeast three-hybrid, YBZ-1, SC-Leu-His + 0.5 mM 3-AT, 4 days
Holding throughout (conditions): tags: N-Gal4 AD-HA kept; label: inside an RPR1-promoter hybrid RNA with tandem MS2 sites; ssRNA

For one experiment, the target named is PUM1 PUF domain R5-RYS (Homo sapiens, UniProt Q14671 828-1176, C1007R;R1008Y;Q1011S). The method in brief:
(§1)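 The interaction score is the log change in how often each variant appears, from input to selection. Frequencies came from PCR-amplified, Illumina-sequenced repeat regions of Pumilio-1 PUF domain libraries grown in strain YBZ-1 (LexA–MS2 coat fusion, HIS3 reporter) alongside matching RNA elements. Input plates were SC-Leu and selection plates were SC-Leu-His + 0.5 mM 3-AT, each for four days, and the log2 calculation used a pseudocount of 1 where a variant was absent.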

The target of another experiment is PUM1 PUF domain R5-RFL (Homo sapiens, UniProt Q14671 828-1176, C1007R;R1008F;Q1011L). The essentials: as §1
Sequence of PUM1 PUF domain R5-RFL (Q14671 828-1176 C1007R/R1008F/Q1011L): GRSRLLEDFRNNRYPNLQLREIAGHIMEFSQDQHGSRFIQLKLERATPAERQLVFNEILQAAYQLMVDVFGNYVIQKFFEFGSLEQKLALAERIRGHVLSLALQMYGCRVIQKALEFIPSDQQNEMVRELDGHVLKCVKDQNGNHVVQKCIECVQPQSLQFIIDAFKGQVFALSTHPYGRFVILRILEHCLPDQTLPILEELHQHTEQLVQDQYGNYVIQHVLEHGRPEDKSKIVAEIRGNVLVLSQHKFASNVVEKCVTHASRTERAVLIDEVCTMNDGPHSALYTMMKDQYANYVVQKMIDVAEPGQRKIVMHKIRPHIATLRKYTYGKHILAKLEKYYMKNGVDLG
A further experiment concerns the target PUM1 PUF domain R5-MKC (Homo sapiens, UniProt Q14671 828-1176, C1007M;R1008K;Q1011C). The essentials: as §1
In the next experiment the target is PUM1 PUF domain R5-RAQ (Homo sapiens, UniProt Q14671 828-1176, C1007R;R1008A). The method in brief:
as §1

The next experiment has as its target PUM1 PUF domain R2-EWV (Homo sapiens, UniProt Q14671 828-1176, N899E;Y900W;Q903V). The essentials: as §1
For another experiment, the target named is PUM1 PUF domain R4-SPA (Homo sapiens, UniProt Q14671 828-1176, N971S;H972P;Q975A). The method in brief: as §1
Sequence of PUM1 PUF domain R4-SPA (Q14671 828-1176 N971S/H972P/Q975A): as the sequence (Q14671 828-1176 C1007R/R1008F/Q1011L) above, with N144S, H145P, Q148A, R180C, F181R, L184Q counted along it
A further experiment has as its target PUM1 PUF domain R4-RFP (Homo sapiens, UniProt Q14671 828-1176, N971R;H972F;Q975P). The method in brief: as §1
A further experiment deals with PUM1 PUF domain R7-RVM (Homo sapiens, UniProt Q14671 828-1176, S1079R;N1080V;E1083M). The method in brief: as §1
Another experiment concerns the target PUM1 PUF domain R7-KSG (Homo sapiens, UniProt Q14671 828-1176, S1079K;N1080S;E1083G). The method in brief: as §1
A further experiment addresses PUM1 PUF domain R1-VTW (Homo sapiens, UniProt Q14671 828-1176, S863V;R864T;Q867W). The essentials: as §1
Another experiment has as its target PUM1 PUF domain R2-EWL (Homo sapiens, UniProt Q14671 828-1176, N899E;Y900W;Q903L). The method in brief:
as §1

A further experiment addresses PUM1 PUF domain R5-RKC (Homo sapiens, UniProt Q14671 828-1176, C1007R;R1008K;Q1011C). The method in brief: as §1
The target in another experiment is PUM1 PUF domain R5-SSR (Homo sapiens, UniProt Q14671 828-1176, C1007S;R1008S;Q1011R). The essentials:
as §1

In the next experiment the target is PUM1 PUF domain R5-KCL (Homo sapiens, UniProt Q14671 828-1176, C1007K;R1008C;Q1011L). The essentials:
as §1

Another experiment addresses PUM1 PUF domain R5-SPR (Homo sapiens, UniProt Q14671 828-1176, C1007S;R1008P;Q1011R). The method in brief:
as §1

A further experiment addresses PUM1 PUF domain R3-TFF (Homo sapiens, UniProt Q14671 828-1176, C935T;R936F;Q939F). The method in brief:
as §1

In a further experiment the target is PUM1 PUF domain R3-FYG (Homo sapiens, UniProt Q14671 828-1176, C935F;R936Y;Q939G). The essentials: as §1
Sequence of PUM1 PUF domain R3-FYG (Q14671 828-1176 C935F/R936Y/Q939G): as the sequence (Q14671 828-1176 C1007R/R1008F/Q1011L) above, with C108F, R109Y, Q112G, R180C, F181R, L184Q counted along it
Another experiment addresses T1, PUM1 PUF domain R6-FRS (Homo sapiens, UniProt Q14671 828-1176, N1043F;Y1044R;Q1047S).
T1 sequence: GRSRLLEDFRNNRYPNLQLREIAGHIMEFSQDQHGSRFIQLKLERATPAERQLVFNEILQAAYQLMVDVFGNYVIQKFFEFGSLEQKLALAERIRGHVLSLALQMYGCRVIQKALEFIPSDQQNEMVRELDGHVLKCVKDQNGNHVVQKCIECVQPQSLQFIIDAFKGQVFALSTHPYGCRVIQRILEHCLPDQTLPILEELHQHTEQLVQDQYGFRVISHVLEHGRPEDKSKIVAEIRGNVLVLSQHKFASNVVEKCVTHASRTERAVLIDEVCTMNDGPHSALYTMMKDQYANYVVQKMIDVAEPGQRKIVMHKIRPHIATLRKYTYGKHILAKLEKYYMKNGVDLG
The essentials:
as §1

Another experiment deals with PUM1 PUF domain R5-MYR (Homo sapiens, UniProt Q14671 828-1176, C1007M;R1008Y;Q1011R). The essentials: as §1
The next experiment addresses PUM1 PUF domain R3-FCM (Homo sapiens, UniProt Q14671 828-1176, C935F;R936C;Q939M). The method in brief: as §1

Sequence of PUM1 PUF domain R5-RYS (Q14671 828-1176 C1007R/R1008Y/Q1011S): as the sequence (Q14671 828-1176 C1007R/R1008F/Q1011L) above, with F181Y, L184S counted along it
Sequence of PUM1 PUF domain R5-RAQ (Q14671 828-1176 C1007R/R1008A): as the sequence (Q14671 828-1176 C1007R/R1008F/Q1011L) above, with F181A, L184Q counted along it

With “GGCUAGAACUAGUGGAUCCCCCGGCGCCCGGCGGCUCGAGCCCGGGUAAGUGUUAAUAGUCUGCAUGCCGCCGGGCGCCAUGCCUGCAGGUCGACUCUAGAAAACAUG”, the binding signal with PUM1 PUF domain R5-RYS is 3.23 log2 enrichment (interaction score); in the experiment with PUM1 PUF domain R5-RFL, 4.97 log2 enrichment (interaction score); with PUM1 PUF domain R5-MKC it was 2.53 log2 enrichment (interaction score); with PUM1 PUF domain R5-RAQ, 4.06 log2 enrichment (interaction score).
Take “GGCUAGAACUAGUGGAUCCCCCGGCGCCCGGCGGCUCGAGCCCGGGUAAGUGUAAAGAGUCUGCAUGCCGCCGGGCGCCAUGCCUGCAGGUCGACUCUAGAAAACAUG”: the binding signal in the experiment with PUM1 PUF domain R2-EWV is 2.77 log2 enrichment (interaction score).
For the sequence “GGCUAGAACUAGUGGAUCCCCCGGCGCCCGGCGGCUCGAGCCCGGGUAAGUGUAUAUAGUCUGCAUGCCGCCGGGCGCCAUGCCUGCAGGUCGACUCUAGAAAACAUG”, the binding signal with PUM1 PUF domain R4-SPA was 3.25 log2 enrichment (interaction score); in the experiment with PUM1 PUF domain R4-RFP, 3.26 log2 enrichment (interaction score).
Take “GGCUAGAACUAGUGGAUCCCCCGGCGCCCGGCGGCUCGAGCCCGGGUAAGUUUAAAUAGUCUGCAUGCCGCCGGGCGCCAUGCCUGCAGGUCGACUCUAGAAAACAUG”: the figures for the binding signal with PUM1 PUF domain R7-RVM and with PUM1 PUF domain R7-KSG were 2.72 log2 enrichment (interaction score) and 2.37 log2 enrichment (interaction score), respectively.
As to “GGCUAGAACUAGUGGAUCCCCCGGCGCCCGGCGGCUCGAGCCCGGGUAAGUGUAAAUUGUCUGCAUGCCGCCGGGCGCCAUGCCUGCAGGUCGACUCUAGAAAACAUG”, the binding signal in the experiment with PUM1 PUF domain R1-VTW was 3.57 log2 enrichment (interaction score).
In the case of “GGCUAGAACUAGUGGAUCCCCCGGCGCCCGGCGGCUCGAGCCCGGGUAAGUGUAAAAAGUCUGCAUGCCGCCGGGCGCCAUGCCUGCAGGUCGACUCUAGAAAACAUG”, the binding signal with PUM1 PUF domain R2-EWV is 5.9 log2 enrichment (interaction score); with PUM1 PUF domain R2-EWL, 6.51 log2 enrichment (interaction score).
Turning to “GGCUAGAACUAGUGGAUCCCCCGGCGCCCGGCGGCUCGAGCCCGGGUAAGUGUCAAUAGUCUGCAUGCCGCCGGGCGCCAUGCCUGCAGGUCGACUCUAGAAAACAUG”, the binding signal was 3.84 log2 enrichment (interaction score) with PUM1 PUF domain R5-RKC; 5.4 log2 enrichment (interaction score) with PUM1 PUF domain R5-RYS; 4.06 log2 enrichment (interaction score) with PUM1 PUF domain R5-RFL; 6.53 log2 enrichment (interaction score) with PUM1 PUF domain R5-SSR; 4.49 log2 enrichment (interaction score) in the experiment with PUM1 PUF domain R5-RAQ; 3.63 log2 enrichment (interaction score) with PUM1 PUF domain R5-KCL. Further, in the experiment with PUM1 PUF domain R5-SPR, the binding signal was 5.38 log2 enrichment (interaction score).
“GGCUAGAACUAGUGGAUCCCCCGGCGCCCGGCGGCUCGAGCCCGGGUAAGUCUAAAUAGUCUGCAUGCCGCCGGGCGCCAUGCCUGCAGGUCGACUCUAGAAAACAUG”: the binding signal with PUM1 PUF domain R7-KSG is 0.94 log2 enrichment (interaction score).
On to “GGCUAGAACUAGUGGAUCCCCCGGCGCCCGGCGGCUCGAGCCCGGGUAAGUGUAAUUAGUCUGCAUGCCGCCGGGCGCCAUGCCUGCAGGUCGACUCUAGAAAACAUG”, for which the figures for the binding signal with PUM1 PUF domain R3-TFF and in the experiment with PUM1 PUF domain R3-FYG were 1.36 log2 enrichment (interaction score) and 5.45 log2 enrichment (interaction score), respectively.
In the case of “GGCUAGAACUAGUGGAUCCCCCGGCGCCCGGCGGCUCGAGCCCGGGUAAGUGUAAAUAGUCUGCAUGCCGCCGGGCGCCAUGCCUGCAGGUCGACUCUAGAAAACAUG”, the binding signal in the experiment with PUM1 PUF domain R5-RYS is 3.42 log2 enrichment (interaction score); with PUM1 PUF domain R3-TFF, 6.12 log2 enrichment (interaction score); with PUM1 PUF domain R4-SPA, 3.03 log2 enrichment (interaction score); with PUM1 PUF domain R5-RFL, 3.51 log2 enrichment (interaction score); in the experiment with PUM1 PUF domain R5-RAQ, 1.44 log2 enrichment (interaction score); with PUM1 PUF domain R4-RFP, 6.66 log2 enrichment (interaction score). In addition, the binding signal with PUM1 PUF domain R5-KCL is 2.45 log2 enrichment (interaction score); in the experiment with PUM1 PUF domain R3-FYG, 4.62 log2 enrichment (interaction score); in the experiment with PUM1 PUF domain R6-FRS it was 2.9 log2 enrichment (interaction score); in the experiment with PUM1 PUF domain R5-MYR it was 2.55 log2 enrichment (interaction score).
“GGCUAGAACUAGUGGAUCCCCCGGCGCCCGGCGGCUCGAGCCCGGGUAAGUGUACAUAGUCUGCAUGCCGCCGGGCGCCAUGCCUGCAGGUCGACUCUAGAAAACAUG”: in the experiment with PUM1 PUF domain R4-SPA, the binding signal is 1.59 log2 enrichment (interaction score).
With “GGCUAGAACUAGUGGAUCCCCCGGCGCCCGGCGGCUCGAGCCCGGGUAAGUGUAAGUAGUCUGCAUGCCGCCGGGCGCCAUGCCUGCAGGUCGACUCUAGAAAACAUG”, the results for the binding signal with PUM1 PUF domain R3-FYG and with PUM1 PUF domain R3-FCM were 7.3 log2 enrichment (interaction score) and 4.3 log2 enrichment (interaction score), respectively.
